Screening data: PubChem BioAssay, Broad Institute
Pf Dd2 growth = P. falciparum Dd2 growth inhibition. SYBR Green, 72 h; active compounds read low. activity change, % at 10 µM. 94,000 tested, 2.3% active; in the data active = activity change below about -80%
C diff HTS = C. difficile growth inhibition. AID 1259249. growth activity, negative = inhibition, % at 16 µg/mL (by protocol). 86,000 tested, 0.25% active. Clostridium difficile clinical isolate growth, OD600, 24 h; active compounds read low;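 active = mean growth activity at or below -80% and every replicate also at or below -80%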;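 note: 0% = DMSO wells and -100% = levofloxacin 16 µg/mL wells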
Tcruzi prolif = inhibitors of T. cruzi proliferation. T. cruzi beta-gal in NIH3T3, GalScreen luminescence, 90 h. inhibition, % at 8.34 µM. 77,000 tested, 5.9% active. AID 624255;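 active = mean inhibition above about 93%, with at least 55% of replicates each passing it, limit read from the data, passing the limit was not always enough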
Starred values were filed as active, the others as inactive; / = no result shown. Rows were chosen to be rich in hits. Some 6.8% of all compounds tested hit in one or more screens of this group.

SMILES	Pf Dd2 growth	C diff HTS	Tcruzi prolif
C[C@@H]1CN([C@@H](C)CO)C(=O)c2cccc(NC(=O)C3CCCCC3)c2O[C@@H]1CN(C)Cc1ccc(C(=O)Nc2ccccc2N)cc1	-84.7*	-0.1	57.3
C[C@H]1CN([C@@H](C)CO)C(=O)c2cccc(NS(=O)(=O)c3cn(C)cn3)c2O[C@H]1CN(C)C(=O)Nc1ccc(C(F)(F)F)cc1	-85.0*	-1.8	-90.1
C[C@@H]1CN([C@@H](C)CO)C(=O)c2c(c3ccccc3n2C)-c2ccccc2CO[C@H]1CN(C)C(=O)Nc1ccccc1C(F)(F)F	-90.3*	9.6	/
C[C@@H]1CN([C@H](C)CO)C(=O)c2cccc(NC(=O)NC3CCCCC3)c2O[C@@H]1CN(C)Cc1ccc(C(=O)Nc2ccccc2N)cc1	-83.8*	/	76.7
COc1ccc(S(=O)(=O)N(C)C[C@@H]2Oc3ncc(-c4cc5ccccc5o4)cc3C(=O)N([C@H](C)CO)C[C@@H]2C)cc1	-85.9*	5.0	80.7
CCCC(=O)Nc1ccc2c(c1)C(=O)N(C)C[C@H](OC)[C@@H](C)CN(C(=O)c1cccnc1)[C@@H](C)CO2	24.7	/	43.7
C[C@H]1CN([C@@H](C)CO)S(=O)(=O)c2ccc(Br)cc2O[C@H]1CN(C)S(=O)(=O)c1ccccc1	13.4	5.1	/
COc1ccc2c3c([nH]c2c1)[C@H](CO)N(Cc1nccs1)CC31CN(Cc2cccnc2)C1	-87.7*	5.7	/
O=C(C[C@H]1CC[C@H]2[C@@H](COC[C@@H](O)CN2S(=O)(=O)c2ccccc2)O1)Nc1ccc(-c2ccccc2)cc1	-13.6	/	88.0
CCCNC(=O)[C@@H]1[C@@H](CO)[C@@H]2Cn3c(ccc(-c4ccccc4F)c3=O)[C@@H]2N1CCC	2.0	6.2	30.5
COc1ccc2c3c(n(C)c2c1)[C@@H](CO)N(C(=O)Nc1ccc(F)cc1)CC31CN(C(=O)c2ccc3c(c2)OCO3)C1	-87.2*	-3.2	/
CN(C)C(=O)C[C@@H]1CC[C@H](NS(=O)(=O)c2ccccc2)[C@H](CO)O1	19.5	/	4.7
C[C@@H]1CCCCO[C@@H](CN(C)Cc2ccncc2)[C@@H](C)CN([C@@H](C)CO)C(=O)c2cc(NC(=O)Nc3cccc4ccccc34)ccc2O1	-13.1	11.1	94.0
CCCN(C)C[C@H]1Oc2cc(C#Cc3cccc(F)c3)ccc2S(=O)(=O)N([C@H](C)CO)C[C@H]1C	/	16.3	19.6
CCCNC(=O)N1[C@H](CO)[C@@H](c2ccccc2)C12CN(CCC(F)(F)F)C2	10.6	-1.3	/
C[C@@H]1CN([C@@H](C)CO)C(=O)c2cc(/C=C/c3ccccc3)cnc2O[C@H]1CN(C)S(=O)(=O)c1cccs1	-55.8	-2.1	/
CC(C)CC#Cc1ccc([C@@H]2[C@H](CO)N3C(=O)CN(C(=O)c4cccc(F)c4)C[C@@H]23)cc1	-58.5	-5.2	/
CC(C)NC(=O)N(C)C[C@H]1Oc2ncc(C#Cc3ccccc3F)cc2C(=O)N([C@@H](C)CO)C[C@H]1C	-54.1	3.0	91.8
O=C(C[C@@H]1CC[C@@H]2[C@H](COC[C@H](O)CN2S(=O)(=O)c2cccc(Cl)c2)O1)Nc1ccccc1	-14.6	2.0	71.4
CC(C)NC(=O)Nc1cccc2c1O[C@H](CN(C)C(=O)Nc1ccc(C(F)(F)F)cc1)[C@H](C)CN([C@@H](C)CO)C2=O	-84.7*	-20.9	3.9
COCC#Cc1ccc([C@@H]2[C@H]3CN(S(=O)(=O)c4ccccc4C)CCCCN3[C@H]2CO)cc1	6.7	2.4	93.8
O=C(NC[C@@H]1CC[C@H]2[C@H](CN2Cc2cc(-c3ccccc3)on2)O1)c1ccc2c(c1)OCO2	-89.8*	-15.6	/
CCCN1C[C@H](C)[C@@H](OC)CN(C)C(=O)c2cc(NC(=O)Nc3cccc(F)c3)ccc2OC[C@H]1C	-82.1*	6.0	-12.8
O=C(N[C@H]1CC[C@@H](CCNC(=O)C2CCCCC2)O[C@@H]1CO)c1ccncc1	0.0	1.9	6.8
Cc1ccc(S(=O)(=O)Nc2cccc3c2O[C@H](CN(C)Cc2ccc(C(=O)O)cc2)[C@@H](C)CN([C@@H](C)CO)C3=O)cc1	16.7	0.6	14.2
SMILES	Pf Dd2 growth	C diff HTS	Tcruzi prolif
CO[C@H]1CN(C)C(=O)c2cc(NC(=O)Cc3ccccc3)ccc2OC[C@H](C)N(C(=O)c2ccccc2F)C[C@H]1C	-88.9*	/	5.1
Cc1ccc(S(=O)(=O)N(C)C[C@@H]2OCCCC[C@H](C)Oc3ccc(NC(=O)Nc4ccc(F)cc4)cc3C(=O)N([C@H](C)CO)C[C@H]2C)cc1	-81.7*	/	/
COc1ccc2c3c([nH]c2c1)[C@@H](CO)N(Cc1ccccc1F)CC31CCN(C(=O)C2CCC2)CC1	-75.4	0.2	/
C[C@H]1CCCCO[C@H](CN(C)C(=O)Nc2ccccc2)[C@@H](C)CN([C@@H](C)CO)C(=O)c2cc(NS(=O)(=O)c3ccccc3)ccc2O1	-31.4	/	/
COC(=O)C[C@@H]1CC[C@@H]2[C@@H](COc3ccc(NC(=O)c4cccc(F)c4)cc3C(=O)N2C)O1	-12.9	-2.8	-7.6
O=C(C[C@H]1CC[C@H]2[C@@H](COC[C@@H](O)CN2C(=O)Nc2ccc(Cl)c(Cl)c2)O1)NCc1ccc(Cl)c(Cl)c1	-3.8	/	85.1
COc1ccc(NC(=O)N(C)C[C@@H]2OCCCC[C@@H](C)Oc3ccc(NS(=O)(=O)c4c(C)noc4C)cc3C(=O)N([C@@H](C)CO)C[C@H]2C)cc1	-35.3	-3.4	45.2
CC(C)NC(=O)N(C)C[C@@H]1Oc2ncc(C#Cc3ccc(F)cc3)cc2C(=O)N([C@@H](C)CO)C[C@H]1C	8.9	-0.8	-0.9
C[C@@H]1CN([C@@H](C)CO)C(=O)c2cccc(NC(=O)Nc3ccccc3)c2O[C@@H]1CN(C)C(=O)Nc1ccc2c(c1)OCO2	-85.1*	/	-3.2
COc1ccc(NC(=O)Nc2cccc3c2O[C@H](CN(C)Cc2ccc(C(=O)Nc4ccccc4N)cc2)[C@H](C)CN([C@@H](C)CO)C3=O)cc1	-93.5*	22.5	/
O=C(C1CC1)N1CC(=O)N2[C@@H](CO)[C@H](c3ccc(C#CCc4ccccc4)cc3)[C@@H]2C1	-53.4	-22.6	/
CO[C@H]1CN(C)C(=O)c2ccc(NC(=O)C3CC3)cc2OC[C@@H](C)N(CC2CCOCC2)C[C@H]1C	-22.3	-2.6	60.8
CC(C)NC(=O)N(C)C[C@H]1Oc2c(NC(=O)C3CC3)cccc2C(=O)N([C@@H](C)CO)C[C@H]1C	7.4	2.3	-10.6
C[C@H]1CN([C@@H](C)CO)C(=O)c2ccccc2-c2ccccc2CO[C@@H]1CN(C)C(=O)Nc1ccc(-c2ccccc2)cc1	-86.4*	-14.7	/
C[C@H](CO)N1C[C@H](C)[C@H](CN(C)Cc2ccccn2)Oc2cc(Br)ccc2S1(=O)=O	-1.2	-0.9	-9.0
C[C@@H]1CN([C@H](C)CO)C(=O)c2cc(NC(=O)Cc3ccccc3)ccc2O[C@@H]1CN(C)C(=O)Nc1ccc(F)cc1	-5.9	-6.3	/
O=C(C[C@H]1CC[C@@H](NC(=O)c2ccccn2)[C@H](CO)O1)NCc1cc(F)cc(F)c1	9.2	5.9	-46.2
O=C(Nc1cc(F)ccc1F)N1CCCCN2[C@H](CO)[C@H](c3ccc(-c4ccccc4)cc3)[C@H]2C1	-71.3	48.2	40.5
COc1ccccc1C#Cc1ccc2c(c1)[C@H]1[C@H](CCN1C(=O)c1ccncc1)[C@H](CO)N2	-52.2	-99.9*	66.5
Cc1ccccc1-c1ccc2c(c1)O[C@@H](CN(C)C(=O)Nc1ccccc1)[C@@H](C)CN([C@H](C)CO)S2(=O)=O	-17.5	0.6	30.6
